Experimental data taken from PubChem BioAssay.
Calls of active or inactive are those of the source.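 Rule for the calls, unless noted: active = inhibition of the reporter signal at or above 50%; inactive = inhibition below 50%.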

How the values were obtained:
[1] = inhibitors of TNFa-induced NFkB p65 translocation, primary screen, imaging, HUVEC, MLSMR starter and 10KST1 sets (AID 438;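 active = inhibition above 20% together with a positive visual image hit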;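 note: compound added about 3h40 before a 20 min TNFalpha stimulation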;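 for inhibition: signal is the nuclear over cytoplasmic p65 intensity ratio per well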); conditions: HUVEC TNFa-induced p65 nuclear translocation; cell count: measured here: nuclei count (cytotoxicity indicator), at 2.08 µM; inhibition: at 2 µM, stronger effect = higher value, 0% TNFa-plus-vehicle, 100% no-TNFa wells
[2] = inhibitors of mutant huntingtin aggregation, primary screen, imaging, exon1htt(103Q)mCFP cells, high-content imaging (AID 483;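 active = visual image review flags a hit and inhibition of aggregation exceeds 20%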;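 note: compound exposure lasted 3 days before fixation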;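 for nuclei count: percent of the per-plate median nuclei count of sample wells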); conditions: exon1htt(103Q)mCFP cell line, aggregate imaging, at 2 µM; inhibition of aggregation: stronger effect = higher value; nuclei count: measured here: cell count, toxicity
[3] = inhibitors of E-selectin induction by TNFa, primary screen, imaging, HUVEC, immunofluorescence, MLSMR starter and 10KST1 sets (AID 487;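 active = visually confirmed hit in the image check and inhibition above 20%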;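 for inhibition: signal is fraction of cell area covered by stained E-selectin grains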;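 for nuclei count: 100% = median nuclei count of all wells on the same plate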); conditions: HUVEC TNFalpha-induced E-selectin immunofluorescence imaging, at 2 µM; inhibition: stronger effect = higher value; nuclei count: measured here: cell number, toxicity
[4] = target: Voltage-gated potassium channel subunit beta-2 (Rattus norvegicus) (UniProt P62483); test: KvBeta enzyme negative modulators, primary screen, biochemical, NADPH fluorescence (AID 622;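 active = fluorescence slope higher than the sample average by over 3 SD, cut at about -0.22 in these data, passing the limit was not always enough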;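 note: slope of raw intensity against log time taken from 70 to 1610 s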); conditions: recombinant KvBeta, 4-cyanobenzaldehyde reduction, at 10 µM, stronger effect = higher value
Sequence of Voltage-gated potassium channel subunit beta-2 (Rattus norvegicus) (P62483 whole entry, looked up): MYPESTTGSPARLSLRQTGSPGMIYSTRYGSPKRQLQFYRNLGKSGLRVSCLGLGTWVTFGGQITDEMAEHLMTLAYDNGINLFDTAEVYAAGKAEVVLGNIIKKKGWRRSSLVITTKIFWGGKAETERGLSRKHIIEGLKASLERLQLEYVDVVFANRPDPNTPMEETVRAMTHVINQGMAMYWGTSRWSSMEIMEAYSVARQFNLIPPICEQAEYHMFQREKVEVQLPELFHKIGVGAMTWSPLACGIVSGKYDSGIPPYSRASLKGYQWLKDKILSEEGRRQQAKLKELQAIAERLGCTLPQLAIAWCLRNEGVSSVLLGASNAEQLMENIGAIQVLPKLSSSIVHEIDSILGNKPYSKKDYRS

[5] = target: Voltage-gated potassium channel subunit beta-2 (Rattus norvegicus) (UniProt P62483); test: KvBeta positive modulators, primary screen, biochemical, NADPH fluorescence (AID 623;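 active = NADPH fluorescence slope more negative than the mean of all samples by about 3 SD, 99.7% confidence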;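 note: fluorescence intensity change per second fitted from 20 to 320 s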); conditions: Recombinant KvBeta, NADPH fluorescence decrease slope, 10 min; at 10 µM; stronger effect = lower value
[6] = target: Alpha-2C adrenergic receptor (Homo sapiens) (UniProt P18825); test: modulators of alpha2C/GIRK thallium flux, primary screen, cell-based, HEK293 alpha2C/GIRK1/2 (AID 624;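 active = fluorescence slope after compound addition differing from the mean of all screened samples at 99.7% confidence, in either direction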;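 note: slope of fluorescence ratio to pre-addition baseline per second over 15 to 24 s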); conditions: thallium flux BTC fluorescence, at 10 µM, actives lie on both sides
Sequence of Alpha-2C adrenergic receptor (Homo sapiens) (P18825 whole entry, looked up): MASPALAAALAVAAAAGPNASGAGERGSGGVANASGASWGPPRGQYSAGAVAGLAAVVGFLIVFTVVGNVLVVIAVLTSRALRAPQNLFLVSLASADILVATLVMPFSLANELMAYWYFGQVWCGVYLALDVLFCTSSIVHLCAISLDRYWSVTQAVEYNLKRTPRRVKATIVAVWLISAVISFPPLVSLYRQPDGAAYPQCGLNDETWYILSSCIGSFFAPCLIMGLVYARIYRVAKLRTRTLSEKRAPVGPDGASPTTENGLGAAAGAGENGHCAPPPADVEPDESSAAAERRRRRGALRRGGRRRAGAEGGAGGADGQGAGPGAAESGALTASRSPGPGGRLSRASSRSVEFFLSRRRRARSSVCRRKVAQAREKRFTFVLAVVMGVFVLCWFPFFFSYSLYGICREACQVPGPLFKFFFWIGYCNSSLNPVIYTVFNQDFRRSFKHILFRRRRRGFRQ

[7] = inhibitors of Sendai virus-induced IRF3 signaling, primary screen, TLR/RLR signaling modifier project, cell-based, Sendai virus stimulus, luciferase, 10K MLSCN set (AID 602276;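 active = inhibition at or above 50% at 10 µM; inactive = inhibition below 50%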;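 note: firefly luciferase from ISG56 promoter only with Renilla not read in this screen; 0% = Sendai virus plus DMSO and 100% = medium plus DMSO without virus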); conditions: HEK293 RL24 IRF3 luciferase reporter, at 10 µM, stronger effect = higher value
[8] = inhibitors of poly I:C-induced TLR3 signaling, primary screen, cell-based, poly I:C stimulus, luciferase, 10K MLSCN set (AID 602277); conditions: HEK293-TLR3 RL24 IRF3 luciferase reporter, at 10 µM, stronger effect = higher value

SMILES | cell count [1] | inhibition [1] | inhibition of aggregation [2] | nuclei count [2] | inhibition [3] | nuclei count [3] | fluorescence slope [4] | NADPH fluorescence slope [5] | slope [6] | inhibition [7] | inhibition [8]
COc1ccc(C(=O)N2CCN(c3nc4cc(C)ccc4cc3C#N)CC2)c(OC)c1 | 383 | 7.6% (inactive) | -9.9% (inactive) | 102% | -49.6% (inactive) | 115% | -0.595 (inactive) | -2.2e-05 (inactive) | 0.00559 (inactive) | 14.5% (inactive) | 22% (inactive)
O=C1Nc2ccccc2OC1CC(=O)N1CCCC1 (stereo not drawn) | 491 | -6.6% (inactive) | 44.6% (active) | 80.1% | -105% (inactive) | 115% | -0.522 (inactive) | -1.3e-05 (inactive) | 0.00582 (inactive) | 6.75% (inactive) | 28.5% (inactive)
CCOc1ccc(-c2nnc(N)s2)cc1 | 432 | -3.8% (inactive) | 29.9% (inactive) | 61.4% | -8.1% (inactive) | 90.5% | -0.493 (inactive) | -0.000137 (inactive) | 0.00563 (inactive) | -27% (inactive) | -78.8% (inactive)
COc1cc(C(=O)Nc2cccc(-c3nncn3C)c2)cc(OC)c1OC | 416 | 7.6% (inactive) | 22.2% (inactive) | 76.5% | -52.3% (inactive) | 102% | -0.303 (inactive) | -2.8e-05 (inactive) | 0.00614 (inactive) | 14.3% (inactive) | 14.5% (inactive)
Cc1nc2cc(-n3ccc(=O)cc3)ccc2n1-c1ccccc1 | 352 | -2.1% (inactive) | 1.3% (inactive) | 98.4% | -286% (inactive) | 113% | -0.407 (inactive) | -3.5e-05 (inactive) | 0.00591 (inactive) | 19.8% (inactive) | 99% (active)
CC(C)(C)n1nnnc1CN1CCN(C2CCCC2)CC1 | 798 | -8.1% (inactive) | 9.7% (inactive) | 136% | -52.3% (inactive) | 107% | -0.472 (inactive) | -4.3e-05 (inactive) | 0.00587 (inactive) | -0.428% (inactive) | 21.3% (inactive)
CC(=O)Nc1c2c(nn1-c1ccc(C)cc1C)CSC2 | 570 | 0.9% (inactive) | 9.6% (inactive) | 95.7% | 33.7% (inactive) | 103% | -0.562 (inactive) | -5.2e-05 (inactive) | 0.00674 (inactive) | -12.5% (inactive) | -10.7% (inactive)
N#CC1=C(N)SC(N)=C(C#N)C1c1ccc(C(F)(F)F)cc1 | 520 | -1.5% (inactive) | -11.9% (inactive) | 114% | -69.1% (inactive) | 187% | -0.472 (inactive) | 2.9e-05 (inactive) | 0.00688 (inactive) | -1.4% (inactive) | -49.4% (inactive)
CC1CN(C(=O)CSc2nnc(-c3ccncc3)n2-c2ccccc2)CC(C)O1 (stereo not drawn) | 447 | 2.9% (inactive) | 4% (inactive) | 101% | 71.2% (active) | 124% | -0.605 (inactive) | 5.9e-06 (inactive) | 0.00638 (inactive) | 20.7% (inactive) | 24.3% (inactive)
Cc1ccc(S(=O)(=O)N2CCCC2C(=O)OCc2nc3ccccc3s2)cc1 (stereo not drawn) | 459 | -1.1% (inactive) | 4.3% (inactive) | 116% | -89% (inactive) | 110% | -0.519 (inactive) | -5.7e-05 (inactive) | 0.00533 (inactive) | 8.31% (inactive) | 25.2% (inactive)
Cn1c(=O)c2c(nc(NCCCO)n2CCc2ccccc2)n(C)c1=O | 422 | 9.7% (inactive) | -11.3% (inactive) | 105% | -27.9% (inactive) | 103% | -0.506 (inactive) | 4.3e-05 (inactive) | 0.00351 (inactive) | -9.22% (inactive) | 4.62% (inactive)
C/C(N)=C(/C#N)C(=O)CSc1nnc(Nc2cccc(C)c2)s1 | 451 | 2.9% (inactive) | 5.1% (inactive) | 101% | -79.4% (inactive) | 130% | -0.492 (inactive) | -3.5e-05 (inactive) | 0.00453 (inactive) | -7.88% (inactive) | -32.1% (inactive)
CC1CC(=O)c2cnc(NCC3CCCO3)nc2C1 (stereo not drawn) | 613 | 13.9% (inactive) | -14% (inactive) | 106% | 12.9% (inactive) | 107% | -0.404 (inactive) | -2.9e-05 (inactive) | 0.00446 (inactive) | 6.29% (inactive) | -1.06% (inactive)
CCCS(=O)(=O)N1CCC(C(=O)NCCN2CCCC2)CC1 | 201 | -6.8% (inactive) | 12.3% (inactive) | 104% | 30.3% (inactive) | 70.1% | -0.405 (inactive) | -3.3e-05 (inactive) | 0.00665 (inactive) | 13.8% (inactive) | 19.2% (inactive)
COC(=O)c1ccc(-c2nn(C)c(=O)c3ccccc23)cc1 | 493 | -5.5% (inactive) | -11.1% (inactive) | 76.7% | -13.3% (inactive) | 97.9% | -0.55 (inactive) | -3e-05 (inactive) | 0.00686 (inactive) | 8.98% (inactive) | 29.2% (inactive)
c1ccc(-n2ncc3c(N4CCCCC4)ncnc32)cc1 | 655 | -3.9% (inactive) | -2.1% (inactive) | 108% | -21.5% (inactive) | 118% | -0.574 (inactive) | -3.8e-05 (inactive) | 0.0073 (inactive) | 49.8% (inactive) | 10.6% (inactive)
O=C(c1ccco1)N(Cc1cc2ccccc2[nH]c1=O)C1CCCCC1 | 312 | 4.8% (inactive) | -13.6% (inactive) | 114% | -42.1% (inactive) | 115% | -0.617 (inactive) | 2e-05 (inactive) | 0.00525 (inactive) | -3.39% (inactive) | 6.38% (inactive)
CC1CCc2nn(CC(=O)N3CCN(C(=O)c4ccco4)CC3)cc2C1 (stereo not drawn) | 758 | -8.5% (inactive) | -12% (inactive) | 112% | -41% (inactive) | 107% | -0.585 (inactive) | -5.6e-05 (inactive) | 0.0063 (inactive) | 6.35% (inactive) | 25.7% (inactive)
Cc1ccc(C)c(/C(O)=C2\C(=O)C(=O)N(CCCN3CCOCC3)C2c2cccnc2)c1 (stereo not drawn) | 529 | 5.5% (inactive) | -1.6% (inactive) | 109% | -280% (inactive) | 127% | -0.339 (inactive) | -2.4e-06 (inactive) | 0.00619 (inactive) | 9.67% (inactive) | 21.1% (inactive)
CC(=O)NC(Cc1ccccc1)C(=O)NC1CCN(C(=O)c2cnccn2)CC1 (stereo not drawn) | 991 | -1% (inactive) | -7% (inactive) | 136% | -54.3% (inactive) | 120% | -0.48 (inactive) | -2.5e-05 (inactive) | 0.00556 (inactive) | 12.1% (inactive) | 28.6% (inactive)
CCOc1ccccc1OCCCCN1CCCC1 | 608 | 10.2% (inactive) | 15.7% (inactive) | 100% | -99% (inactive) | 122% | -0.47 (inactive) | -5.2e-06 (inactive) | 0.00972 (active) | 7.96% (inactive) | 35.8% (inactive)
COC(=O)c1ccc(NC(=O)CN2CCN(c3ccc(Cl)cc3)CC2)cc1 | 355 | -11.2% (inactive) | 12.9% (inactive) | 101% | 8.1% (inactive) | 91.5% | -0.571 (inactive) | 1.7e-05 (inactive) | 0.00455 (inactive) | 20.2% (inactive) | 21.5% (inactive)
CC(C)OC(=O)c1ccc(NC(=O)C2C3CC4OC(=O)C2C4C3)cc1 (stereo not drawn) | 324 | -10.5% (inactive) | -9.4% (inactive) | 103% | -115% (inactive) | 151% | -0.327 (inactive) | -6e-05 (inactive) | 0.00657 (inactive) | -44.9% (inactive) | -88.7% (inactive)
CC(C)Cn1c(N)c(C(=O)COC(=O)c2cc(-c3ccco3)nc3ccccc23)c(=O)n(C)c1=O | 381 | -2.2% (inactive) | -4.3% (inactive) | 100% | -133% (inactive) | 110% | -0.482 (inactive) | -1.1e-05 (inactive) | 0.00566 (inactive) | 15.4% (inactive) | -3.29% (inactive)
COc1ccc(CCNC(=O)c2cnc3scc(C)n3c2=O)cc1OC | 573 | -5.3% (inactive) | -6% (inactive) | 82.6% | 19.7% (inactive) | 86.4% | -0.411 (inactive) | -6.2e-05 (inactive) | 0.00579 (inactive) | 6.05% (inactive) | 33.9% (inactive)
COc1ccc(CNCC(=O)Nc2cc(C)nn2-c2nc(C)cc(C)n2)cc1OC | 431 | 6.7% (inactive) | -0.4% (inactive) | 104% | -481% (inactive) | 152% | -0.497 (inactive) | -2.4e-05 (inactive) | 0.00701 (inactive) | 21.1% (inactive) | 32.1% (inactive)
COc1ccccc1OCCCCNCCO | 493 | 9.1% (inactive) | -4.6% (inactive) | 103% | -80.3% (inactive) | 130% | -0.434 (inactive) | -3.7e-05 (inactive) | 0.00597 (inactive) | 1.66% (inactive) | 25.1% (inactive)
CCCCc1cc(=O)oc2cc(OCC(=O)N(CC)CC)c(Cl)cc12 | 586 | 0% (inactive) | -3.9% (inactive) | 102% | -56.9% (inactive) | 123% | -0.596 (inactive) | 7.2e-08 (inactive) | 0.00654 (inactive) | 12.5% (inactive) | 30.7% (inactive)
